Screens (PubChem BioAssay)
HP1b chromo inh: inhibitors of HP1-beta chromodomain binding to methylated histone tails; AID 540317; P83916; 390,000 compounds, 0.56% hits; AlphaScreen HP1-beta / biotin-H3K9me3 peptide binding; Potency, µM (titrated, usually from 114 µM), for the others: at the highest dose activity change, negative = inhibition, most hits filed as inhibitors; also: nearly all actives have a fitted effect of over 70% in size
Target sequence (P83916 whole entry, looked up): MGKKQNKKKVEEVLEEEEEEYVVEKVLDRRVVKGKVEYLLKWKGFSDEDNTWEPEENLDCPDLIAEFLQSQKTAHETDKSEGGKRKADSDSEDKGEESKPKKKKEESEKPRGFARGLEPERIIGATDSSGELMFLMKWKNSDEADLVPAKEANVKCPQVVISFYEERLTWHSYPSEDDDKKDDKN
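Compound inhibition of the preformed complex between 50 nM HP1-beta and 50 nM biotinylated H3K9me3 peptide was read by AlphaScreen. Buffer was PBS pH 7.4 with 0.01% Tween-20. Incubations ran 30 min at room temperature, with 10 ug/mL donor/acceptor beads.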
BAZ2B inh: BAZ2B (human) inhibition. Q9UIF8. AlphaScreen BAZ2B-H3K14Ac peptide displacement. Potency, µM (doses to about 114 µM), without a hit: top-dose activity change, negative = inhibition, usual class: inhibitors. 360,000 compounds, 4.4% hits. AID 504333; also: % is scaled to controls: 0 for no effect and ±100 for the full control effect; nearly all actives have a fitted effect of over 60% in size
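Inhibition is scored as reduced AlphaScreen emission. The BAZ2B/b-H3(5-23)K14Ac complex (50 nM each) in PBS pH 7.4, 0.01% Tween-20 meets compound (up to 110 uM) for 30 min at RT before bead addition.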
G9a block: blocks human histone lysine methyltransferase G9a. 350,000 compounds, 8.8% hits. AID 504332. Potency, µM (highest dose often 102 µM), for inactives: at the top dose activity, negative = inhibition, usual class: inhibitors. G9a H3K9 monomethylation, AlphaScreen, 2 h; also: % is scaled to controls: 0 for no effect and ±100 for the full control effect; nearly all actives have a fitted effect of over 75% in size
Target sequence (Q96KQ7 913-1193 limits assumed): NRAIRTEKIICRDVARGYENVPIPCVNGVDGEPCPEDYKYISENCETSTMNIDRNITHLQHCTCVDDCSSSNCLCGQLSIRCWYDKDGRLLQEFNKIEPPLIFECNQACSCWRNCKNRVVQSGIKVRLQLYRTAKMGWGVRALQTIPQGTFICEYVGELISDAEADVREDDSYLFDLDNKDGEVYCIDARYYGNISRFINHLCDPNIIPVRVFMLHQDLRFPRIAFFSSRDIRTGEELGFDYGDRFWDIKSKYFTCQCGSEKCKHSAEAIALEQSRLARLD
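AlphaScreen detection with an anti-monomethyl H3K9 antibody quantified product after a 2 h room-temperature reaction containing 500 nM biotinylated H3K9 peptide, 20 µM SAM and 20 nM enzyme, which had been preincubated 15 min with compound.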
JMJD2A Tudor inh: JMJD2A Tudor domain (human) inhibition | O75164 | AlphaScreen JMJD2A-Tudor / H3K4me3 peptide binding | Potency, µM (titrated, usually from 114 µM), without a hit: at the top dose activity change, negative = inhibition, hits mostly inhibitors | 390,000 compounds, 4.4% hits; also: % is scaled to controls: 0 for no effect and ±100 for the full control effect; nearly all actives have a fitted effect of over 50% in size
L3MBTL1 inh: L3MBTL1 (human) inhibition | AID 485360 | AlphaScreen L3MBTL1–H3K9me1 peptide binding | Q9Y468 | Potency, µM (doses to about 57.1 µM), for the others: at the highest dose activity, negative = inhibition, usual class: inhibitors | 230,000 compounds, 0.66% hits; also: % is scaled to controls: 0 for no effect and ±100 for the full control effect; nearly all actives have a fitted effect of over 60% in size
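Displacement of a biotinylated histone H3(1-15) peptide monomethylated at Lys9 (75 nM) from L3MBTL1 (50 nM) was measured by AlphaScreen after a 30 min room-temperature compound incubation; cefsulodin titration served as intraplate control.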
An asterisk follows results filed as active; ? = inconclusive; . = no result given; [ ] = another dose, or the depositor's remark. Rows were chosen to be rich in hits. Some 11% of all compounds tested hit in one or more screens of this group. Calls follow the shape of the dose curve; as a rule, active = well fitted inhibition curve with a large enough effect; inconclusive = small, poorly fitted or top-dose-only effect; inactive = no such curve, though single readings can be large or run the other way. Potency is read from the fitted curve at half-maximal effect.

SMILES	HP1b chromo inh	BAZ2B inh	G9a block	JMJD2A Tudor inh	L3MBTL1 inh
O=C(C1CCCN(c2nnc(-n3cccc3)s2)C1)N1CCN(c2ccccc2)CC1 (centres undefined)	-3%	?	50µM*	?	.
COc1ccc(/C=N/NC(=O)c2nnn(-c3nonc3N)c2-c2cccs2)cc1OC	28%	56µM*	-3%[0.0925 µM]	-23%	.
O=C(O)c1sccc1Oc1ccc(NS(=O)(=O)c2ccccc2)cc1	59%	-17%	10%	-11%	.
Cc1cccc(-n2c(-c3ccncc3)n[nH]c2=S)c1C	11%	-13%	.	13µM*	4%
COc1cccc(OC(=O)CSc2nnc(-c3cccs3)o2)c1	49%	?	?	-11%	.
CN(CC(=O)Nc1ccccc1C(F)(F)F)Cc1c(O)ccc2ccccc12	-30%	?	7.9µM*	79µM*	.
CSc1ccccc1NC(=O)c1noc2c1CCC2	50µM*	40µM*	14µM*	50µM*	14µM*
O=C(N1CCc2cc([S+](=O)([O-])N3CCN([S+](=O)([O-])c4c(F)cccc4F)CC3)ccc2C1)C(F)(F)F	.	.	.	-18%	.
COc1ccccc1Cc1nc2ccccc2nc1SCC(=O)NCc1ccccc1Cl	35%[57 µM]	6%	11%[59 µM]	-11%	.
C#CCOCCOCCOCCNc1nc(N2CCN(C(=O)[C@H](CCC(=O)O)n3cc(C(N)Cc4ccc(O)cc4)nn3)CC2)nc(N2CCN(C(=O)[C@H](Cc3cc4ccccc4[nH]3)n3cc(C(N)[C@H](C)CC)nn3)CC2)n1 (some centres undefined)	15%	50µM*	4%[12.7 µM]	45µM*	?
CC(=O)Nc1ccc(S(=O)(=O)NNC(=O)COc2ccc(C)cc2)cc1	14%	-25%	-4%[59 µM]	-11%	?
N#Cc1c(N)nc(Sc2ccc(Cl)cc2)c(C#N)c1-c1ccccc1Cl	26%	1%	.	0%	12%
CCC(=O)N1c2ccccc2CC1C(=O)NCCN1CCN(c2cc(Cl)ccc2C)CC1 (centres undefined)	1%	?	-28%[59 µM]	?	.
CCN(CC)S(=O)(=O)c1ccc(C)c(NC(=O)COc2ccc(Cl)cc2Br)c1	40%	-29%	45µM*	-15%	2%
CCOc1ccc(N2C(=O)CC(N3CCC(O)(c4ccc(Br)cc4)CC3)C2=O)cc1 (centres undefined)	38%	-3%	45µM*	-4%	.
O=C(OCC#CCSc1nnc(-c2cccc3ccccc23)o1)c1ccc(F)cc1F	.	.	.	26%	.
Cc1ccc(/C=N/NS(=O)(=O)c2ccc([N+](=O)[O-])cc2)o1	50%	-10%	13%[59 µM]	-10%[57.1 µM]	8%
O=C(Cn1cc(C(=O)C(F)(F)F)c2ccccc21)N1CCCCCC1	18%	1%	-2%[59 µM]	-7%	.
COc1ccccc1OCCCC(=O)Nc1ccc(N2CCOCC2)cc1	30%	-13%	?	-12%	22%
COCc1cc(C)nc(SCC(=O)c2ccc(O)c(O)c2)c1C#N	1%	-38%	10µM*	22µM*	-4%
Nc1c(C(=O)Nc2ccc(Cl)c(C(F)(F)F)c2)sc2nc(-c3ccncc3)ccc12	32%	2%	-9%[59 µM]	-15%	.
CCCCC(=O)N1CCN(c2nc3ccc(Cl)cc3s2)CC1	42%	-1%	15%[0.501 µM]	3%	.
CCn1cc(C(=O)O)c(=O)c2cc(F)c(N3CCN(C(=S)NC(=O)c4ccc(F)c(F)c4)CC3)cc21	-1%	-19%	50µM*	-25%	-13%
O=C(O)c1ccccc1S(=O)(=O)Cc1ccccc1	12%	9%	-14%[12.7 µM]	-20%	-1%
CCN(CC)CCn1c2c(c(SCC(=O)Nc3ccc4c(c3)OCO4)nc1=O)CCC2	18%	-18%	35µM*	3%	0%
SMILES	HP1b chromo inh	BAZ2B inh	G9a block	JMJD2A Tudor inh	L3MBTL1 inh
CN(Cc1ccccc1)C(=S)Nc1cccnc1	6%	-22%	-6%	56µM*	.
COc1cccc(NC(=O)CN(C)C(C)C(=O)N2CCCCC2)c1 (centres undefined)	?	.	.	0.32µM*	-4%
S=c1[nH]nc(-c2ccncc2)n1/N=C/C=C/c1ccco1	-15%	50µM*	-138%	8.9µM*	18µM*
Cc1ccc2nc3c(c(N)c2c1)CCN3C	35µM*	79µM*	8.9µM*	25µM*	.
COc1cccc(C2=NN(C(C)=O)C(c3cn(-c4ccccc4)nc3-c3cccs3)C2)c1 (centres undefined)	25%	-8%	17%[59 µM]	4%	.
CC(=O)OC(C(=O)Nc1nccs1)c1ccccc1 (centres undefined)	38%	-1%	-8%	-7%	2%
CC(C)=CCc1c(-c2ccc(O)cc2O)oc2c3c(cc(O)c2c1=O)OC(C)(C)C=C3	-8%	.	.	?	.
CCOC(=O)C1(CCOC)CCN(Cc2ccc3nonc3c2)CC1	20%	-1%	-43%	-13%	7%
COc1ccc(O)c(/C=N/NC(=O)c2c(C)nnn2-c2nonc2N)c1	17%	?	79µM*	?	.
CCC(CO)Oc1cc(NCc2ccccc2O)c2ncn(C(C)C)c2c1 (centres undefined)	-17%	.	.	?	-12%
O=C(CSc1nnc(-c2cccs2)o1)NCC1CN(Cc2ccccc2)CCO1 (centres undefined)	10%	56µM*	3.5µM*	-27%	.
O=C(CCS(=O)(=O)c1cccc2nsnc12)NC1CCCCC1	24%	-1%	22µM*	-13%	2%
O=S(=O)(c1ccc(F)cc1)N1CC2CCCN2c2ccc(C(F)(F)F)cc21 (centres undefined)	32%	-8%	89%[59 µM]	-10%	8%
Nc1cc(=O)[nH]c(SCC(=O)N2CCC(Cc3ccccc3)CC2)n1	29%	-6%	1%[2.33 µM]	-9%	-1%
Cn1cnc2cc(NCc3ccccc3O)ccc21	3%	-28%	-1%	-27%	3%
Fc1cc(F)c2ncc3c(-c4ccccc4)nn(-c4cccc(Cl)c4)c3c2c1	4%	.	-1%[59 µM]	-22%	.
Cc1ccc2cccc(OC(=O)c3ccc4c(c3)OCCO4)c2n1	27%	.	8.9µM*	?	-1%
Cc1cc(C)c2c(=O)cc(C(=O)Nc3sc4c(c3C(=O)NCc3ccccc3)CCCC4)oc2c1	13%	2%	4%[59 µM]	-15%	.
CC(C)COc1ccc(C(=O)N2CCC(c3nc4ccccc4s3)CC2)cc1	43%	5%	-10%[59 µM]	-5%	.
FC(F)(F)c1ccccc1NC(=S)Nc1cccc2cnccc12	?	?	35µM*	-28%	1%
COc1ccc(C(=O)Nc2ccc(N3CCCC3)cc2)cc1Br	12%	0%	40µM*	?	-6%
COC(=O)c1ccc(NC(=O)c2c(C(=O)Nc3ccccc3)sc3nc(C)cc(=O)n23)cc1	47%	-14%	-51%	-9%	.
O=C(c1cccnc1)C1Cc2ccccc2C1=O (centres undefined)	24%	?	40µM*	-15%	32%
O=C(c1ccc(-c2cccc(C(F)(F)F)c2)o1)N1CCN(c2ccccc2)CC1	12%	1%	3.5µM*	-28%	-7%
Cc1ccc(C)c(Nc2ncnc3onc(C)c23)c1	16%	15%[57.1 µM]	5%[59 µM]	-13%	.
CCN1CCN(c2ccc(S(=O)(=O)N3CCOCC3)cc2NC(=O)c2ccc(Cl)s2)CC1	3%	2%	-30%	-22%	-1%
O=C1CC(N2CCN(Cc3ccc4c(c3)OCO4)CC2)C(=O)N1c1cccc(Cl)c1 (centres undefined)	8%	11%	-46%[59 µM]	-11%	.
